# PGC1a acetyl inh: modulators of PGC1a acetylation. 350,000 tested, 0.17% active. inhibition, % at 15.6 µM. U2OS PGC1a acetylation, AlphaScreen anti-acetyl-lysine; with virally co-expressed GCN5 acetyltransferase;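 active = every replicate shows inhibition of at least 40%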;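 note: 0% = neutral control wells and 100% = positive control wells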
# AF4-AF9 inh: blocks AF4 peptide binding to human AF9. P42568. AlphaScreen, biotin-AF4 peptide binding to FLAG-AF9. inhibition, % at 10 µM. 350,000 tested, 0.47% active. AID 651704;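 active = every replicate reaching a set inhibition limit, whatever the replicate mean, cut at about 25% in these data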;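 note: 0% = plate neutral control median and 100% = total signal loss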
# Target sequence (P42568 whole entry, looked up): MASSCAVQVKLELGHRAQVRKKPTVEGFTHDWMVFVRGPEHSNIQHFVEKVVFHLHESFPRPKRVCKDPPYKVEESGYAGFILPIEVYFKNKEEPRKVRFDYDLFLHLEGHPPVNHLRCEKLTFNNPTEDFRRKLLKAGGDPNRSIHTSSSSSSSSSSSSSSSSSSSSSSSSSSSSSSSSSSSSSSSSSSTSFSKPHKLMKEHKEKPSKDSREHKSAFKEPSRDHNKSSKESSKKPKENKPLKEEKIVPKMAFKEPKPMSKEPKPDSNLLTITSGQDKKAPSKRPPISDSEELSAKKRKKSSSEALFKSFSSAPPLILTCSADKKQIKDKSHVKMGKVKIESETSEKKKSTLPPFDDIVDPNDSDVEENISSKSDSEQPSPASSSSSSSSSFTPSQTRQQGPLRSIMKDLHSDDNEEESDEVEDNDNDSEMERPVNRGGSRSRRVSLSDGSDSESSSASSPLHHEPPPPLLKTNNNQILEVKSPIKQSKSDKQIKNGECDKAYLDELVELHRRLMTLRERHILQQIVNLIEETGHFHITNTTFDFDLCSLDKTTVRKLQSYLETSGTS
# HIV Env fusion: blocks HIV Env-driven cell-cell fusion | HeLa-JRFL Env/CEM21 cell fusion, luciferase | inhibition, % at 12.3 µM | 360,000 tested, 1.1% active | AID 651610;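 active = mean replicate inhibition score of at least 50 and every replicate individually at or above 50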;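 note: 0% = plate neutral controls and 100% = maraviroc near 300 nM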
# INS-1E GSIS act: primary screen for activators of insulin secretion dependent on glucose, INS-1E cells, GLuc reporter luminescence; INS-1E GLuc reporter insulin secretion, 2-3 h; activation, % at 16.6 µM; 370,000 tested, 0.61% active; AID 743287;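 active = lowest replicate activation of at least 40%, so every replicate reaches that level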;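 note: 0% = median of neutral control wells and 100% = median of IBMX positive control wells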
# NSD2 HMT inh: inhibitors of human histone methyltransferase NSD2; O96028; NSD2 peptide methylation, AlphaScreen, 120 min; inhibition, % at 12.5 µM; 310,000 tested, 0.54% active; AID 743445; in the data active = inhibition above about 50%
# Starred values were filed as active, the others as inactive; . = no result given; + = active, no number; ! = not confirmed by another sample; [ ] = remark or other dose. Only some compounds are listed: those with a hit (about 2.1% of all), similar ones and a draw of the others.
SMILES,PGC1a acetyl inh,AF4-AF9 inh,HIV Env fusion,INS-1E GSIS act,NSD2 HMT inh
COC(=O)CC1(C(=O)OC)Oc2ccc(Br)cc2C(=O)N1c1ccc(Br)cc1Cl (centres undefined),.,0,10,21,-1
COC(=O)C1=C(C)N(Cc2ccc(Cl)cc2)C(=S)NC1c1cccc(F)c1 (centres undefined),.,0,8,.,.
Cc1noc(C)c1S(=O)(=O)N(C)C[C@@H]1OCCCC[C@H](C)Oc2ccc(NC(=O)Nc3ccc(C(F)(F)F)cc3)cc2C(=O)N([C@H](C)CO)C[C@H]1C,-5,-2,70*[16.7 µM],-15,.
C[C@@H]1CN([C@H](C)CO)C(=O)c2cc(NC(=O)Nc3ccc4c(c3)OCO4)ccc2O[C@@H](C)CCCCO[C@H]1CN(C)Cc1ccc(Cl)c(Cl)c1,-2,7,63*[16.7 µM],7,.
COc1cc(C(=O)Nc2cc(C(F)(F)F)ccc2N2CCOCC2)ccc1OCC(=O)N1CCOCC1,.,-3,.,50*,5
COc1ccc(OCC(=O)Nc2ccc3oc(-c4ccncc4)nc3c2)cc1,4,0,13,-5,-2
CCOC(=O)CC1(CC)Oc2ccccc2N1S(=O)(=O)c1ccc(C)cc1 (centres undefined),.,1,64*,-19,.
CC(C)(C)c1cc(C(=O)N/N=C/c2ccccn2)n[nH]1,7,0,-6,2,-1
Cc1ccc(S(=O)(=O)N2CCN(S(C)(=O)=O)C2c2ccccc2)cc1 (centres undefined),-25,.,.,.,.
Cc1ccc(S(=O)(=O)N(C)C[C@@H]2Oc3ccc(NC(=O)CCCCCC(=O)Nc4ccccc4N)cc3CC(=O)N([C@H](C)CO)C[C@@H]2C)cc1,9,3,72*[16.7 µM],11,.
COc1ccccc1CCNC(=O)CCSc1nc(-c2ccco2)cc(C(F)(F)F)n1,-1,.,.,.,3
CCCN(CCC)S(=O)(=O)c1ccc(NC(=O)C2CCCO2)cc1 (centres undefined),2,.,.,.,0
c1ccc(-c2csc3ncnc(NCCN4CCOCC4)c23)cc1,16,.,78*,32,1
COc1ccc(C(C(=O)NC(C)(C)C)N(CCC(C)C)C(=O)CCC(=O)Nc2cc(C)on2)cc1 (centres undefined),.,0,69*,-14,29
CC1(C)N=C(c2ccccc2)C(c2ccccc2)=N1,10,0,-5,41*,0
O=C(NNC(=O)C1CC1c1ccccc1)Nc1cccc(Cl)c1 (centres undefined),11,.,56*,-12,0
O=C(CCNC(=O)N1CCn2c1nc1ccccc12)NCc1ccccc1Cl,-1,2,7,-17,0
Cc1cccc2cncc(OCc3nnc(SC(F)F)n3C)c12,10,0,-17,8,-3
COc1cc(CCCN2C(=O)C(=O)NC[C@H]2Cc2cccc3ccccc23)cc(OC)c1OC,.,-2,15,-7,.
C=CCNc1sc(C(=O)C2CC2)c(N)c1C#N,0,.,.,65*,0
O=C(C[C@@H]1CC[C@H]2[C@@H](COC[C@@H](O)CN2S(=O)(=O)c2ccc(Cl)cc2)O1)NCC1CCCCC1,-2,34*,.,14,.
CN1C(=O)c2cc(NS(=O)(=O)c3ccccc3F)ccc2OC[C@H]2O[C@H](CC(=O)NC3Cc4ccccc4C3)CC[C@H]21,.,3,22[16.7 µM],-2,.
Cc1nc(N2CCN(C(=O)c3ccco3)CC2)c2c3c(sc2n1)CCC3,-23,.,.,.,.
CCC(=O)N1CC2(C1)[C@H](c1ccc(-c3ccc(C)cc3)cc1)[C@@H](CO)N2S(C)(=O)=O,-4,1,.,-3,.
COc1ccccc1/C=C(/C(=O)OCC(=O)NCc1ccccc1)c1ccccc1,92*,.,5,3,-1
SMILES,PGC1a acetyl inh,AF4-AF9 inh,HIV Env fusion,INS-1E GSIS act,NSD2 HMT inh
CCc1nnc(NC(=O)c2ccc(COc3ccc(C)cc3)o2)s1,15,.,-10,.,-6
CC1=C(C(=O)N(C(C)C)C(C)C)CC(CC(=O)NCc2cccs2)C(=O)N1CCCN1CCCC1=O (centres undefined),6,1,.,4,.
O=C(Nc1ccc(C(F)(F)F)cc1)N1[C@@H]2CNC[C@H]1C2c1ccc(/C=C/c2ccccc2)cc1 (some centres undefined),9,6,.,+!,.
CC(C)(C)c1ccc(C(=O)NCCC(=O)NC2=NCCS2)cc1,-19,29*,2,11,-4
C[C@H]1CCCCO[C@@H](CN(C)C(=O)C2CCCCC2)[C@@H](C)CN([C@@H](C)CO)C(=O)c2cc(NC(=O)Nc3ccccc3)ccc2O1,2,3,64*[16.7 µM],-14,.
CCC(C)Oc1cc(-c2ccnc(Nc3cccc(Cl)c3)n2)ccn1 (centres undefined),.,1,66*,-11,.
CC(=O)[C@@]1(O)Cc2c(O)c3c(c(O)c2[C@H](O[C@H]2C[C@H](N)[C@H](O)[C@H](C)O2)C1)C(=O)c1ccccc1C3=O,.,25*,95*,-3,.
O=c1[nH]c(=S)[nH]cc1S(=O)(=O)c1cccc(Cl)c1,8,-6,-14,19,0
CCOC(=O)N1CCN(Cc2cc(Cl)c3cccnc3c2O)CC1,.,70*,41,-8,-3
CN1CCN(C(=O)c2ccc3c(c2)N(Cc2cccc(Cl)c2)C(=O)c2ccccc2S3=O)CC1 (centres undefined),4,-4,-22,5,.
COc1ccccc1/C=C/c1ccc2cccc(O)c2n1,.,27*,-85,-5,2
COc1ccc(C(O)c2nc3ccccc3n2C)cc1OC (centres undefined),7,.,74*,.,0
CCOC(=O)c1nn(-c2ccccc2)c2nc(Nc3ccccc3)cc(=O)n12,10,.,.,78*,6
CN(C)C(=O)C[C@@H]1C[C@H]2c3cc(NS(=O)(=O)c4ccc(F)cc4)ccc3O[C@H]2[C@H](CO)O1,7,.,90*[16.7 µM],-2,.
CCC[C@@H](CNC)NC[C@H](Cc1ccccc1)NCCCCc1ccccc1,-17,-21,-25,-7,.
CC1=Nc2cc(C(=O)NCCCN3CCN(C)CC3)ccc2Sc2ccc(C)cc21,3,27*,9,10,14
CN(C(=O)COC(=O)c1cc(S(=O)(=O)N(C)C)ccc1Cl)C1CCS(=O)(=O)C1 (centres undefined),.,-3,.,3,0
COc1cc2c(cc1OC)-c1cc(Nc3ccccc3)nc(=O)n1CC2,1,0,13,.,-2
C[C@H](CO)N1C[C@H](C)[C@@H](CN(C)Cc2ccc(C(F)(F)F)cc2)OCCCC[C@H](C)Oc2ccc(NC(=O)Nc3ccc4c(c3)OCO4)cc2C1=O,-6,2,71*[16.7 µM],-12,.
O=C(Nc1ccc(-c2nc3ccccc3o2)cc1)c1cc(-n2cnnc2)ccc1Cl,-1,.,58*,.,-2
CC(=O)NC(c1cc(Cl)c2cccnc2c1O)C(C)C (centres undefined),36,11,6,-3,.
COc1ccc(C2N(c3ccc(Cl)cc3)N=C(C(C)=O)N(C)N2C(C)=O)cc1 (centres undefined),.,28*,0,4,1
CC1Cc2nc(SCC(=O)NCc3ccccc3)n(Cc3ccccc3)c(=O)c2S1 (centres undefined),3,5,72*,-27,.
CCN1CCN(c2nc3c(C)cccn3c(=O)c2/C=C(\C#N)S(=O)(=O)c2ccc(Cl)cc2)CC1,.,30*,7,-4,8
O=Cc1ccc(N2CCN(S(=O)(=O)c3ccc4c(c3)CC(=O)N4)CC2)cc1,.,1,-38,10,.
O=C(OCCOc1cccc(Cl)c1)c1cc(S(=O)(=O)N2CCCCC2)ccc1N1CCOCC1,.,-1,75*,38,-3
CCOC(=O)N1CCN(C2=C(NS(=O)(=O)c3ccc(Br)cc3)C(=O)c3ccccc3C2=O)CC1,-11,32*,11,.,27

# Assay outcomes deposited in PubChem BioAssay by Broad Institute.
